# Screening data as filed in PubChem.
# Shown are actives, neighbours in structure and some others; about 3.5% of the full set was active somewhere.
# MITF primary = human MITF inhibition, primary screen; inhibition, % at 2.6 µM; 650,000 tested, 0.91% active; AlphaScreen MITF homodimerization, bead proximity signal; in the data active = inhibition above about 50%
# GPR151 activ = activators of human GPR151 | Q8TDV0 | PathHunter beta-arrestin GPR151 cells, luminescence | activation, % at 11.2 µM | 650,000 tested, 1% active | AID 1508602; in the data active = activation above about 4.9%
# Target sequence (Q8TDV0 whole entry, looked up): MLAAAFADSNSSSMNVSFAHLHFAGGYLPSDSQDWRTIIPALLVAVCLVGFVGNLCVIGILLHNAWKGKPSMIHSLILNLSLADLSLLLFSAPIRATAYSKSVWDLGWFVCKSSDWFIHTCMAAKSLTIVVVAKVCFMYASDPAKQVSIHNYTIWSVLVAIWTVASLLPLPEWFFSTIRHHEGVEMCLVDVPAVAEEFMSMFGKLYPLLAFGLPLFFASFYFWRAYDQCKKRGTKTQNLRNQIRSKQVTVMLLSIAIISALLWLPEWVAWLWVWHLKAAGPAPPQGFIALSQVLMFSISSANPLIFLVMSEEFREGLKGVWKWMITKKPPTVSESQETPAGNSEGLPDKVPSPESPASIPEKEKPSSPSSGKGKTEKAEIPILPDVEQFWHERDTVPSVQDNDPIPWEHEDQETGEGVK
# FBW7 activator = human FBW7 E3 ligase activation, primary screen; Q969H0; AlphaScreen FBW7–phospho-cyclin E peptide binding, activator screen; normalized activity (activation), % at 26.1 µM; 650,000 tested, 0.13% active; in the data active = normalized activity above about 1.9%;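 note: purified mutant Fbw7 with reduced substrate affinity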
# TEAD-YAP inh = TEAD-YAP interaction inhibition; HEK-TIYL cells, TEAD-Gal4/YAP UAS-luciferase luminescence; 640,000 tested, 1.4% active; inhibition, % at 9.12 µM; AID 1259422; in the data active = inhibition above about 32%
# GPR151 conf act = confirmation of human GPR151 activators. 6,700 tested, under 10 active. AID 1508609. shares compounds with GPR151 activ. GPR151 PathHunter beta-arrestin cells, luminescence, 90 min; % of EA-reagent control over plate median. activation, % at 11.2 µM;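 active = mean percent activation across replicates above the confirmation screen cutoff of 4.91%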
# GPR119 counter = GPR119 activation, counter-screen for GPR151 activators. GPR119 PathHunter beta-arrestin cells, luminescence, 90 min; 0 = compound-well median, 100 = enzyme-acceptor control. shares compounds with GPR151 activ. 6,700 tested, 0.3% active. activation, % at 11.2 µM;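 active = mean percent activation in the counterscreen above 29.09%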;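 note: counterscreen on off-target GPR119 to flag nonselective hits from the GPR151 activator screen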
# Numbers stand for hits; - = inactive; . = no result shown; ! = not confirmed by another sample.
SMILES,MITF primary,GPR151 activ,FBW7 activator,TEAD-YAP inh,GPR151 conf act,GPR119 counter
CCCSc1nnc2c(n1)OC(c1ccc(O)c(OCC)c1)Nc1ccccc1-2 (stereo unspecified),-,-,-,-,.,.
COc1ccc(C(C)=O)cc1CN1C(=O)C(C)Oc2ccccc21 (stereo unspecified),-,-,-,-,.,.
COc1ccc(-n2nc3cc(C)c(NC(=O)c4cccs4)cc3n2)cc1,-,5.1,-,-,-,-
NC(=O)C1CCN(C(=O)c2nc(Cl)c(Cl)c(Cl)c2Cl)CC1,-,-,-,-,.,.
O=C(NCCC1CCCCN1S(=O)(=O)c1ccccc1)Nc1ccc(Cl)cc1 (stereo unspecified),-,8.1,-,-,-,-
Cc1c(N2C(=O)c3ccc(Br)cc3C2=O)c(=O)n(-c2ccccc2)n1C,-,5.2,-,-,-,-
COc1cccc(CNC(=S)NC2CCCC2)c1,-,6.3,-,-,-,-
COc1ccc(Nc2cc(-c3cncc(-c4cccs4)c3)nc(C)n2)cc1,-,6.0,-,-,-,-
O=C(NCCc1ccccc1)c1ccc(OC2CCN(C(=O)c3ccsc3)CC2)cc1,-,-,-,-,.,.
Clc1ccc2c(c1)CCc1cccnc1C2=C1CCNCC1,-,7.8!,-,-,-,-
O=C1CN(c2ccc(S(=O)(=O)N3CCC(Cc4ccccc4)CC3)cn2)CCN1,-,7.3,-,-,-,-
COc1ccc2c(c1)c(CC(=O)Nc1ccc(NC(C)=O)cc1)c(C)n2C(=O)c1ccc(Cl)cc1,-,6.2,.,.,-,-
O=C(Nc1ccc2c(c1)OCO2)C1CC12CCN(C(=O)c1ccc(-c3ccco3)cc1)CC2 (stereo unspecified),-,5.5,-,-,-,-
CCOC(=O)C1=C(C)N=c2s/c(=C\c3ccc(C(C)C)cc3)c(=O)n2C1c1ccc(C(C)C)cc1 (stereo unspecified),-,-,-,-,.,.
COc1ccc(OC)c(CN2CCC(C(=O)NCc3ccc(C)cc3)CC2)c1,-,-,-,-,.,.
O=C(N/N=C/c1ccc(Br)cc1)C1CC(=O)N(c2ccc(F)cc2)C1 (stereo unspecified),-,-,-,-,.,.
COc1ccc(C(=O)Nc2cccc3ccccc23)cc1OC,-,-,-,-,.,.
O=C(NC1CC1)C1CCN(c2ccc(-c3ccccc3)nn2)CC1,-,-,-,-,.,.
COc1cc2c(cc1OC)C(COc1ccc(F)cc1)NCC2 (stereo unspecified),-,7.1,-,-,-,-
COC(=O)C1(C(F)(F)F)CC(C)=C(C)CN1S(=O)(=O)c1ccccc1 (stereo unspecified),-,-,-,-,.,.
CCOc1ccc(OCC)c(NC(=O)CSc2nnc(C)s2)c1,-,-,-,-,.,.
CCc1ccc(C(=O)COC(=O)CCC(=O)Nc2ccc(OC)cc2)cc1,-,6.5,-,-,-,-
CCOC(=O)N1CCN(C(=O)Nc2ccc(Cl)cc2Cl)CC1,-,5.1,-,-,-,-
CCCNc1cc(C)nc(Nc2ccccc2)n1,-,14,-,-,-,-
Cc1ccc(OCCCN2CCCC2)c([N+](=O)[O-])c1,-,-,-,-,.,.
SMILES,MITF primary,GPR151 activ,FBW7 activator,TEAD-YAP inh,GPR151 conf act,GPR119 counter
CC(=O)Nc1ccc(NC(=O)CSc2nnc(-c3ccncc3)n2N)cc1,-,5.5,-,-,-,-
O=C(NCCO)c1cccc(-c2cnc3c(Nc4cccc(C(F)(F)F)c4)nccn23)c1,-,-,-,-,.,.
CCOC(=O)COc1ccc2c(=O)c(-c3ccccc3F)c(C)oc2c1,-,6.2,-,-,-,-
CC(=O)Nc1ccc(NC(=O)C2CC(=O)N(c3ccc(Br)cc3)C2)cc1 (stereo unspecified),-,8.5,-,-,-,-
CC1CN(C(=O)c2cc(C(C)C)n(-c3nc4ccccc4s3)n2)CC(C)O1 (stereo unspecified),-,5.7,-,-,-,-
c1ccc(CN2CCC(Nc3ncc(-c4cccs4)cn3)CC2)cc1,-,6.8,-,-,-,-
COCCN=c1scc(-c2ccco2)n1/N=C/c1ccc(O)c(O)c1O,-,-,-,-,.,.
NNC(=O)c1cc(-c2ccc(F)cc2)nc2ccccc12,-,6.1,-,-,-,-
C=CCNC(=O)CN1CCC(O)(c2cccnc2)CC1,-,6.2,-,-,-,-
CC1=C(C(=O)OCc2ccccc2)C(c2cn(-c3ccccc3)nc2-c2ccc(C)cc2)C(C(=O)OCc2ccccc2)=C(C)N1,-,-,-,-,.,.
CN(C)c1ccc(NC(=O)CCN2C(=O)C3C4C=CC(C4)C3C2=O)cc1 (stereo unspecified),-,5.2,-,-,-,-
COc1ccc(CCN2C(=O)CC(C(=O)Nc3ccc(F)cc3)SC2=Nc2ccc(Cl)cc2)cc1OC (stereo unspecified),-,-,-,-,.,.
O=C(Nc1ccccc1Cl)c1csc(-n2cccc2)n1,-,5.7,-,-,-,-
COc1ccc(N2C(=O)NC3CC2(C)Oc2c(OC)cccc23)c(OC)c1 (stereo unspecified),-,6.7,-,-,-,-
Cc1ccccc1C(=O)N/N=C/c1ccc(O)c(O)c1,-,-,-,-,.,.
CCn1c(C(=O)O)c(CNC2CCCC2)c2ccc(C)cc21,-,8.4,-,-,-,-
O=C(O)c1ccc(NC(=O)c2cccc(S(=O)(=O)Nc3cccc(F)c3)c2)cc1,-,8.7,-,-,-,-
Cc1ccc(C)c(CSc2nc3nc(C)c(Cc4c(F)cccc4Cl)c(C)n3n2)c1,-,6.3,-,-,-,-
O=C(Cn1ncc2ccccc21)NCc1cccc(Br)c1,-,-,-,-,.,.
CCOc1cccc(CN2CCC(C(=O)NC(C)c3ccccc3)CC2)c1O (stereo unspecified),-,5.6,-,-,-,-
NC(=O)C1(N2CCCCC2)CCN(C(=S)Nc2ccc(F)c(Cl)c2)CC1,-,5.1,-,-,-,-
O=C(c1ccccc1)c1ccc(-n2ccnc2)c([N+](=O)[O-])c1,-,7.3,-,-,-,-
CCC(Sc1nnc(-c2ccccc2)n1N)C(=O)O (stereo unspecified),-,-,-,-,.,.
COc1cc(CN2CCNC(=O)C2CC(=O)N(C)Cc2ccno2)cc(OC)c1 (stereo unspecified),-,6.1,-,-,-,-
Cc1ccc(C(=O)N2CCN(c3ccc(Nc4cccnc4)nn3)CC2)cc1C,-,-,-,-,.,.
SMILES,MITF primary,GPR151 activ,FBW7 activator,TEAD-YAP inh,GPR151 conf act,GPR119 counter
O=C(CS(=O)(=O)c1ccccc1)Nc1nc(-c2ccc3ccccc3c2)cs1,-,-,-,-,.,.
COCCOC(=O)c1c(C)oc2cc(C)c(NS(=O)(=O)c3cccs3)cc12,-,-,-,-,.,.
O=C(CN1C(=O)CCC1=O)Nc1nc(-c2ccc3c(c2)CCCC3)cs1,-,-,-,-,.,.
COc1ccc(CCNc2cc(-c3ccc(OC)nc3)ncn2)cc1,-,5.2,-,-,-,-
O=C(c1c[nH]c2ccc(S(=O)(=O)N3CCCCCC3)cc2c1=O)N1CCOCC1,-,11,-,-,-,-
CC(C)c1ccc(NC(=O)CSc2nc3ccccc3n2S(=O)(=O)c2cccs2)cc1,-,-,-,-,.,.
O=C(O)CSc1nc2ccccc2n1CCOc1ccccc1,-,6.4,-,-,-,-
COc1cc(C)nc(N2CCC(C(N)=O)CC2)n1,-,5.2,-,-,-,-
CCCN(CCC)C(=O)Cc1ccc(Br)cc1,-,8.4,-,-,-,-
Cc1cccc(NC(=O)N2CCC(NC(=O)C3CCCCC3)CC2)c1,-,5.9,-,-,-,-
